Molecules are shown by their SMILES. About 1,600 (39%) of roughly 4,100 compounds were called active. Not shown: some 25% with an inconclusive outcome. Calls come from the whole dose curve; as a rule, active = well fitted inhibition curve with a large enough effect; inconclusive = small, poorly fitted or top-dose-only effect; inactive = no such curve, though single readings can be large or run the other way. The list shows a part of the results. Where a call stands in place of a potency, no number is given.
Potency is the fitted concentration of half-maximal effect.

This assay can be described thus: qHTS Validation assay for Inhibitors of Plasmodium falciparum Dd2 growth in vitro. Note: nearly all actives have a fitted effect of over 70% in size. The conditions noted are these: P. falciparum Dd2 in RBCs, SYBR Green growth, 72 h; series mostly up to 28.7 µM. An excerpt:
Malaria, a parasitic disease spread to humans through the bite of a Plasmodium infected Anopheles mosquito, continues to be a global health burden affecting millions of people, with an estimated 228 million cases and 405,000 deaths in 2018. Concerns about safety and limitations of current antimalarial treatments strongly emphasize the need to develop new therapeutic options. The scarce number of chemotypes and validated drug targets with efficacy against the liver stage, have hindered development of new antimalarials. To address this, a chemoprophylactic drug discovery effort was conducted through a combined phenotypic high-throughput asexual blood stage and liver stage screen, providing a robust foundation to identify liver-stage active lead chemotypes. Compounds were initially screened against Plasmodium falciparum Dd2 strain parasites using a in vitro SYBRGreen-1 based 72 hr proliferation assay to identify novel chemotypes to advance to liver stage assays. NIH/NCATS Early Translation Branch Assay Submitter (PI): Anton Simeonov Ph.D.
[…] Assay Protocol: PROTOCOL TABLE (as described by Inglese et al., 2007) SEQUENCE No. (e.g., 1, 2, 3, etc.); PARAMETER (e.g., Cells, Incubation, Reagent, etc.); VALUE; DESCRIPTION SEQUENCE, Parameter, Description 1; Reagent; 3 uL complete malaria growth medium, 1536 TC treated Black clear bottom plate 2; Controls; 23 nL positive control artesunate (300 nM final) to column 1; Neutral control DMSO to columns 2-4 3; Compound; 23 nL of compounds in dose response concentration (29 uM to 0.5 nM final) 4; Reagent; 5 uL malaria infected red blood cells (2.5% hematocrit final, 0.3% parasitemia 5; Time; 72 hours at 37C (5% O2, 5% CO2, 90% N2; 95% Rh) 6; Reagent; 2 uL lysis buffer/SYBRGreen-1, 25 sec shake immediately following dispense 7; Time; ~16 hours at 37C (5% O2, 5% CO2, 90% N2; 95% Rh) 8; Detector; EnVision (PerkinElmer) bottom read at 485/14nm excitation and 535/25 nm emission NOTES (numbers refer to sequence above): 1; Complete Malaria Growth Media: 1X RPMI-1640 w/L-glutamine, 5.5g/L Albumax II, 367 uM Hypoxanthine, 25 mM HEPES, 0.25% Sodium Bicarbonate, 35 uM Gentamicin sulfate 2; Controls were added using the Kalypsis Pintool (Wako USA) equipped with 1536 pinhead 3; Compounds were added in a 7-point, titration with a high final concentration of 29 uM by Pintool from seven inter-plate titrations of library plates and two DMSO control plates at the beginning and end (see Yasgar et al., 2008). 4; Red blood cells infected with Plasmodium falciparum Dd2 parasites were used. 6; Lysis buffer: 20 mM Tris-HCl, 10 mM EDTA, 0.16% Saponin, 1.6% Triton-X, 10X SYBR Green. REFERENCE: Inglese J, Shamu CE, Guy RK. 2007. Reporting data from high-throughput screening of small-molecule libraries. Nat Chem Biol. doi:10.1038/nchembio0807-438 Yasgar A, Shinn P, Jadhav A, Auld D, Michael S, Zheng W, Austin CP, Inglese J, Simeonov A. 2008. Compound Management for Quantitative High-Throughput Screening. J Lab Autom 13:79-89. doi:10.1016/j.jala.2007.12.004
`O=C1NCCCCCCN(C(=O)c2cnccn2)[C@H]2CCCC[C@@H]12`: the Potency result is “inactive”.

In the case of `CCCc1nc2nc(C)c(NS(=O)(=O)c3ccc(F)cc3)c(=O)n2[nH]1`, the Potency result was “inactive”.

`CCCc1noc(-c2ccn3c(CNC(=O)c4ccc5ccccc5n4)nnc3c2)n1`: the Potency result was “inactive”.

On to `CCOC(=O)c1nnn(-c2nonc2-n2cccc2)c1CN1CCC(C(=O)OCC)CC1`, for which the Potency was 4.73 µM (active).

As to `CCCCN1C(=O)c2[nH]nc(-c3ccccc3O)c2C1c1ccc(OCc2ccccc2)cc1` (configuration not stated), the Potency is 5.96 µM (active).

As for `O=C1NCCCCCCN(Cc2ccncc2)[C@@H]2CN(C(=O)NC3CCCCC3)CC[C@@H]12`, the Potency entry is “inactive”.

For the molecule `O=C(C1CC1)N(Cc1nc2ccccc2c(=O)[nH]1)Cc1cccs1`, the Potency entry is “inactive”.

Take `Cn1c(=O)c(=O)n(C)c2cc(N3CCCC3)c(NC(=O)c3ccccc3F)cc21`: the Potency result is “inactive”.

For `O=C1c2c(nc(CNCc3cccc(F)c3)n2Cc2ccccc2)NCCN1Cc1cccc(Cl)c1`, the Potency result is “inactive”.

Consider `CN1C(=O)COC[C@@H]1[C@H](O)c1ccc(NC(=O)c2ccccc2)cc1`, for which the Potency result is “inactive”.

For the molecule `COCCN1C(=O)c2ccccc2C(C(=O)Nc2nc3ccccc3[nH]2)C12CCCCC2` (configuration not stated), the Potency is 4.73 µM (active).

`COC(=O)C1=C(C)NC(C)=C(C(=O)OC(C)(C)CN(C)CCC(c2ccccc2)c2ccccc2)C1c1cccc([N+](=O)[O-])c1` (configuration not stated): the Potency was 2.99 µM (active).

In the case of `CC1(C)C(=O)N(CC2CCOCC2)[C@H]2CN(Cc3ccccc3O)C[C@H]2[S+]1(=O)[O-]`, the Potency result is “inactive”.

Consider `CN1CCN(C(=O)C2(N(C)CCc3ccccc3)Cc3ccccc3C2)CC1`, for which the Potency is 2.66 µM (active).

Regarding `COc1ccc(S(=O)(=O)N2CCN(C(=S)NC3CCCCC3)CC2)cc1`, the Potency was 6.68 µM (active).

On to `CCN(CC)CCn1c(=N)n(CC(=O)c2ccc(Br)s2)c2ccccc21`, for which the Potency was 5.31 µM (active).

For `CCOC(=O)C1=C(C)NC(=S)N(C(C)=O)C1c1ccc(Cl)cc1` (configuration not stated), the Potency result was “inactive”.

For the molecule `CCOc1ccc(NC2=C(OC)C(=O)c3ccccc3C2=O)cc1`, the Potency was 0.376 µM (active).

Turning to `CC(C)=NOC(=O)c1c(C)noc1-c1snnc1C`, the Potency was 6.68 µM (active).

On to `COc1ccc(NC(=O)c2cc3c(N4CCSCC4)nc(C)cn3n2)cc1OC`, for which the Potency result was “inactive”.

On to `COc1ccc(-c2noc(CCCC(=O)O)n2)cc1`, for which the Potency entry was “inactive”.

Take `COc1ccc(CNC(=O)C[C@@H]2CCNC[C@@H]2Cc2cc(-c3ccccc3)on2)cc1OC`: the Potency entry was “inactive”.

On to `Cc1cn2nc(-c3nc(C4CCCN(C(=O)c5ccc(C)c(F)c5)C4)no3)cc2c(=O)[nH]1` (configuration not stated), for which the Potency entry is “inactive”.

Turning to `Cc1cc(NC(=O)c2cc(-c3ccco3)on2)nn1Cc1ccc(Cl)cc1`, the Potency is 8.41 µM (active).

As for `COc1cccc2c(=O)n(CC(=O)NCCc3ccccc3)ccc12`, the Potency entry is “inactive”.

Regarding `COCCNC(=O)c1ccc(OC2CCN(C/C=C/c3ccc(F)cc3)CC2)c(Cl)c1`, the Potency is 10.6 µM (active).

In the case of `O=[S+]1([O-])NCC2(CCCN(Cc3ccc(OC(F)(F)F)cc3)C2)Nc2ccccc21` (configuration not stated), the Potency entry was “inactive”.

For `CC(C)(C)n1nnnc1C(c1cc2cc3c(cc2[nH]c1=O)OCO3)N1CCN(c2ccccc2)CC1` (configuration not stated), the Potency was 7.5 µM (active).

Consider `c1ccc(Nc2cc3c(cn2)CN(Cc2ccc4[nH]ccc4c2)CCN3)cc1`, for which the Potency is 1.37 µM (active).

With `O=S(=O)(c1ccccc1)N1CCCC(Cc2noc(-c3ccncc3)n2)C1` (configuration not stated), the Potency entry is “inactive”.

As to `CCOC(=O)c1cnc(-n2nc(C)cc2C)nc1NC1CCCC1`, the Potency is 8.41 µM (active).

Regarding `Cc1ccc(C(=O)N2CCc3cc(CNC(=O)CCc4ccccc4)ccc32)cc1`, the Potency entry is “inactive”.

As for `NCCc1cccc(CN2CCCC(COc3ccccc3F)C2)c1` (configuration not stated), the Potency was 2.66 µM (active).

Turning to `O=C(C1CCC1)N1CCC2(CC1)CC(N(Cc1ccccc1)C1CC1)CCO2` (configuration not stated), the Potency result was “inactive”.

As to `COCCN1Cc2ccc(NCC(C)C)nc2C(C)(C(=O)Nc2ccncc2)C1` (configuration not stated), the Potency is 21.7 µM (active).

For `Cc1ccc(S(=O)(=O)NC(=O)Nc2ccc(N(C)C)cc2)cc1`, the Potency is 1.33 µM (active).

As for `O=c1c(NCCc2ccccc2)c(-c2ccccc2)c1=O`, the Potency result was “inactive”.

Turning to `COc1cc2nc(SCc3ccc(F)cc3)n3nc(CCn4c(C)nc5ccccc54)nc3c2cc1OC`, the Potency is 2.99 µM (active).

Take `C/C=C/c1cc(CN2CCN(c3ccccc3)CC2)c(O)c(OC)c1`: the Potency was 5.96 µM (active).

Regarding `CC1CCC2(CC1)NC(=O)N(CC(=O)Nc1ccc(Cl)cc1)C2=O` (configuration not stated), the Potency entry was “inactive”.

As for `CCCN1CCN(CCCNC(=O)c2ccc3c(c2)sc2nc(-c4ccc(OCC)cc4)cn23)CC1`, the Potency was 4.22 µM (active).

In the case of `COc1ccc2[nH]c(C)c(CCN(Cc3cccs3)C(=S)Nc3ccc(F)cc3)c2c1`, the Potency is 4.22 µM (active).

For the molecule `CC(=O)N1CCN([C@H]2[C@@H]3OC[C@@H](O3)[C@@H](NC(=O)Nc3ccccc3)[C@@H]2O)CC1`, the Potency entry is “inactive”.

`COc1cccc(C2Cn3nnc(-c4nc(-c5ccccc5Br)no4)c3CO2)c1` (configuration not stated): the Potency entry was “inactive”.

As to `COc1ccccc1CN1CCn2c(nn(-c3ccc([N+](=O)[O-])cc3)c2=O)C1`, the Potency was 5.96 µM (active).

For `COCC(=O)NC[C@H]1CCN(Cc2ccc(Cl)cc2)C[C@H]1N(C)C`, the Potency result is “inactive”.

In the case of `O=C(NNc1ccnc2cc(Cl)ccc12)C1CCCCC1`, the Potency was 7.5 µM (active).

The values are drawn from PubChem BioAssay AID1347416 (National Center for Advancing Translational Sciences (NCATS), 2020).
